# Measurements: PubChem BioAssay (Tox21)
# A number with no mark means an inactive call. Records with an inconclusive call do not appear. A call without a number means that no potency is given here. Activity calls are given as the source filed them. Unless noted, the call rests on the fitted dose curve; in most records, active means well fitted curve in the direction sought with a large enough effect in the repeat runs; inconclusive means weak or mixed curves; inactive means no such curve, though single readings can be large; an effect the other way counts as inactive or inconclusive.
# Columns and labels:
# [1] = qHTS assay to identify small molecule antagonists of the estrogen related receptor (ERR) signaling pathway from Tox21 library - cell viability counter screen (AID 1224834); further: nearly all actives have a fitted effect of over 30% in size; further: potency means the concentration at half of the fitted maximal effect
# Summary of the method: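 Compounds in DMSO were pinned onto ERR cells that had been incubated for 6 h, and the plates were held at 37 C for 17.5 h. CellTiter-Fluor reagent was then added and fluorescence was measured after 30 min.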
# [2] = target: Luciferin 4-monooxygenase (Photinus pyralis) (UniProt P08659); experiment: qHTS assay to identify small molecule inhibitors of firefly luciferase (AID 1224835); further: nearly all actives have a fitted effect of over 25% in size; further: potency means the concentration at half of the fitted maximal effect
# Chain of Luciferin 4-monooxygenase (Photinus pyralis) (P08659 whole entry, looked up): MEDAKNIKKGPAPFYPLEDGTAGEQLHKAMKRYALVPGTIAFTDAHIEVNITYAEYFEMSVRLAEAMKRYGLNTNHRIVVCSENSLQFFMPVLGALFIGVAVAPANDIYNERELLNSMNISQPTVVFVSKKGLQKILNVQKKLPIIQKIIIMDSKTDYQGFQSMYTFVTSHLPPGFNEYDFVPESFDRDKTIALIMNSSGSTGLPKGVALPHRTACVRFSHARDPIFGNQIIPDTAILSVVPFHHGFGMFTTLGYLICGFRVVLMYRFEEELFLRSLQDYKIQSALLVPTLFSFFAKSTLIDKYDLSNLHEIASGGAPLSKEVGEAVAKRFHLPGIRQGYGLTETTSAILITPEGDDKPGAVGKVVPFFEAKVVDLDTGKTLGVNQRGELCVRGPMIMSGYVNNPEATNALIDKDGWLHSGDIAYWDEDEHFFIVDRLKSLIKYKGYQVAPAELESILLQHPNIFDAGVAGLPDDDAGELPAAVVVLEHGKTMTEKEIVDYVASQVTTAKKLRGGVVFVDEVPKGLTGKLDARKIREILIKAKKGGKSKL
# Summary of the method: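 Biochemical qHTS: compounds run as interplate titrations against purified firefly enzyme, with D-luciferin and ATP each at its KM concentration. Light output recorded by CCD imaging.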
# [3] = qHTS assay to identify small molecule agonists of the constitutive androstane receptor (CAR) signaling pathway - cell viability counter screen (AID 1224836); further: nearly all actives have a fitted effect of over 45% in size
# Summary of the method: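 Compound titrations (15 concentrations) went onto HepG2-CYP2B6-hCAR cells 4 h after seeding, alongside PK11195 at a final 0.75 uM; a 23 h, 37 C/5% CO2 incubation preceded CellTiter-Fluor viability measurement.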
# [4] = qHTS assay to identify small molecule antagonists of the constitutive androstane receptor (CAR) signaling pathway - cell viability counter screen (AID 1224837); further: nearly all actives have a fitted effect of over 45% in size
# Summary of the method: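 Cells are seeded, rested 4 hr at 37 C/5% CO2, dosed with compound (15-point series) and 50 nM CITCO, incubated a further 23 hr, and then CellTiter-Fluor reagent is added before fluorescence is read. The line is HepG2 with stable hCAR and CYP2B6-2.2kb.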
# [5] = target: Nuclear receptor subfamily 1 group I member 3 (Homo sapiens) (UniProt Q14994); experiment: qHTS assay to identify small molecule antagonists of the constitutive androstane receptor (CAR) signaling pathway (AID 1224838);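 further: HepG2 cells stably expressing hCAR with CYP2B6 luciferase reporter stimulated by CITCO; nearly all actives have a fitted effect of over 40% in size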
# Chain of Nuclear receptor subfamily 1 group I member 3 (Homo sapiens) (Q14994 whole entry, looked up): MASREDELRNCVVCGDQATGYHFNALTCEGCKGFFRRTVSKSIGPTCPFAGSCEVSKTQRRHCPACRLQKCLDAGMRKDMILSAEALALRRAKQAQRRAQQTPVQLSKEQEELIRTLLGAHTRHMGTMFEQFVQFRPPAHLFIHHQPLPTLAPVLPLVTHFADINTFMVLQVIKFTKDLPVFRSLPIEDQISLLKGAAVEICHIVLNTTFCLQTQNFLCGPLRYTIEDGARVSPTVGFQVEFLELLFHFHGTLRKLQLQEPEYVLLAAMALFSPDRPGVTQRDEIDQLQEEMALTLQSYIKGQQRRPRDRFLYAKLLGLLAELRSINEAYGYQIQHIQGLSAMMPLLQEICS
# Summary of the method: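 Luminescence from a CYP2B6-2.2kb promoter reporter in hCAR-expressing HepG2 cells reflects CAR signaling. Cells received compounds at 15 concentrations and 50 nM CITCO (final), then incubated 24 h at 37 C/5% CO2.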
# [6] = target: Nuclear receptor subfamily 1 group I member 3 (Homo sapiens) (UniProt Q14994); experiment: qHTS assay to identify small molecule agonists of the constitutive androstane receptor (CAR) signaling pathway (AID 1224839); further: nearly all actives have a fitted effect of over 15% in size; further: potency means the concentration at half of the fitted maximal effect;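 on activation: HepG2 cells stably carrying human CAR and a CYP2B6 luciferase reporter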
# Summary of the method: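 In this screen, CAR-driven CYP2B6 promoter activity is measured by luminescence in HepG2-CYP2B6-hCAR cells after 24 h with test compounds and 0.75 uM PK11195 (final concentration).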
# [7] = qHTS assay to identify small molecule antagonists of the estrogen related receptor signaling pathway with the pleiotropic PPARgamma coactivator (PGC) from Tox21 10K library - cell viability counter screen (AID 1224840; active means well fitted cell-killing curve with a large enough effect in the repeat runs, not every such curve was filed as active; further: nearly all actives have a fitted effect of over 40% in size)
# Summary of the method: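 Cell viability is measured by CellTiter-Fluor fluorescence in PGC/ERR cells that receive compounds after a 6-hour attachment period and are then incubated 17.5 hours at 37 C.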
# [8] = qHTS assay to identify small molecule agonists of the estrogen related receptor signaling pathway with the pleiotropic PPARgamma coactivator (PGC) from Tox21 10K library (AID 1224842); further: nearly all actives have a fitted effect of over 15% in size; further: potency means the concentration at half of the fitted maximal effect
# Summary of the method: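 PGC/ERR reporter cell line, 2,000 cells per well, incubated 6 h at 37 C before 23 nL compound in DMSO was added. After 18 h at 37 C, One-Glo luminescence read following 30 min at room temperature.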
# [9] = target: Thyrotropin receptor (Homo sapiens) (UniProt P16473); experiment: qHTS assay to identify small molecule agonists of the thyroid stimulating hormone receptor (TSHR) signaling pathway (AID 1224843; calls by dose curve; further: nearly all actives have a fitted effect of over 45% in size)
# Chain of Thyrotropin receptor (Homo sapiens) (P16473 whole entry, looked up): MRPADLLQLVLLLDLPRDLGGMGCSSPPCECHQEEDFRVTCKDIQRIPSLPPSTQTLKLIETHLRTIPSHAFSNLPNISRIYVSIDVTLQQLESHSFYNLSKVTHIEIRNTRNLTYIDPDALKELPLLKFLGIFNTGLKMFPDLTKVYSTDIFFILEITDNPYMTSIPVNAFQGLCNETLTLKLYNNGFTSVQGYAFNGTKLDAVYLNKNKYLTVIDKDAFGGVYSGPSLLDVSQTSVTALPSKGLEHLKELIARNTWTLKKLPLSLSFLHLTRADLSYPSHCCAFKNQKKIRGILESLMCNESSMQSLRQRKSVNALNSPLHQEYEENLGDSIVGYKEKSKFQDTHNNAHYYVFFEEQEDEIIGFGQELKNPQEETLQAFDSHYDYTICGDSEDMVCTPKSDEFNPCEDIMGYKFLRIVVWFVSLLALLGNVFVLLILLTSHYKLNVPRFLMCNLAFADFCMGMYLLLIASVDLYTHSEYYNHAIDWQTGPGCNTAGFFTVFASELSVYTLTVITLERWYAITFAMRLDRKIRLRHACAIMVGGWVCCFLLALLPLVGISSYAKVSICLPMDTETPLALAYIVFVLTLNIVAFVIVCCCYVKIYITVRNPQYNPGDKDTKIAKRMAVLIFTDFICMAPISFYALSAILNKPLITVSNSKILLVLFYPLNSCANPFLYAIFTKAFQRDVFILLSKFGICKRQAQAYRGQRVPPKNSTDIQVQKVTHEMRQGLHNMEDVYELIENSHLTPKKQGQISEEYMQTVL
# Summary of the method: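 HEK293/TSHR, 800 cells/well; cpd 30 min RT; add cAMP-d2 + anti-cAMP-cryptate, 1 h RT; fluorescence read on plate reader. 15-pt titration, n=3.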
# [10] = qHTS assay to identify small molecule agonists of H2AX (AID 1224845; active means well fitted activation curve with a large enough effect in the signal ratio in the repeat runs, not every such curve was filed as active; the % refers to the signal ratio)
# Summary of the method: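 Wild-type CHO-K1 cells, plated overnight, exposed 3hr at 37C to 15 concentrations (0.76% DMSO final). Lysed, then HTRF anti-pH2AX (S139) cryptate and anti-H2AX-d2 antibodies, 24 hr room temperature; 665/620 nm emission read.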
# [11] = qHTS assay to identify small molecule agonists of the hypoxia (HIF-1) signaling pathway (AID 1224846; active means well fitted activation curve with a large enough effect in the signal ratio in the repeat runs, not every such curve was filed as active; the % refers to the signal ratio)
# Summary of the method: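 Agonist mode reporter screen. ME-180 cells stably expressing bla under HRE control received test compounds in DMSO for 17 hrs (37C, 5% CO2), and beta-lactamase activity was then detected with the CCF4-AM FRET substrate.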
# [12] = qHTS assay to identify small molecule agonists of H2AX - cell viability counter screen (AID 1224847; calls by dose curve; further: top concentration of the series differs between compounds; nearly all actives have a fitted effect of over 30% in size)
# Summary of the method: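 Read-out: CellTiter-Glo luminescence, 30 min RT. Cells: wild-type CHO-K1, 1000/well, 10% FBS, plated overnight at 37C. Treatment: 15 concentrations, 3 hr, 37C, 0.76% DMSO.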
# [13] = qHTS assay to identify small molecule antagonists of the estrogen related receptor (ERR) signaling pathway from Tox21 library (AID 1224848); further: nearly all actives have a fitted effect of over 50% in size; further: potency means the concentration at half of the fitted maximal effect
# Summary of the method: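 Compounds dissolved in DMSO are pin-transferred onto ERR reporter cells (2,000 per well) that have settled for 6 h at 37 C. Plates then incubate 18 h at 37 C before ONE-Glo luciferase reagent and a luminescence read 30 min later.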
# [14] = qHTS assay to identify small molecule agonists of the estrogen related receptor (ERR) signaling pathway from Tox21 library (AID 1224849; calls by dose curve; further: nearly all actives have a fitted effect of over 15% in size); conditions: ERR reporter cell line, ONE-Glo luciferase, 18 h; at 92.4 µM (top of the series) unless noted
# Summary of the method: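 Quantitative HTS in agonist format: NTP ERR cell line, compounds transferred in DMSO after 6 h plating, 18 h incubation at 37 C, ONE-Glo luminescence endpoint.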
# [15] = qHTS RealTime-Glo MT Cell Viability Assay in HEK293 cells - 32 hour (AID 1224868); further: nearly all actives have a fitted effect of over 50% in size; further: potency means the concentration at half of the fitted maximal effect
# Summary of the method: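 HEK293 cells seeded with NanoLuc/prosubstrate reagent, rested 5 h at 37 C, then dosed and kept at 37 C up to 40 h. Nonlytic real-time luminescence from viable cells read at 0, 8, 16, 24, 32 and 40 h.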
# [16] = A CellTox Green Cytotoxicity Assay to monitor cytotoxicity in HEK293 cells - 0 hour (AID 1224869); further: nearly all actives have a fitted effect of over 50% in size
# Summary of the method: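 Dead-cell fluorescence measured kinetically: asymmetric cyanine dye, HEK293, 600 cells/well, 5 h settle, 23 nL cpd/DMSO, 37 C, reads 0–40 h every 8 h.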
# [17] = qHTS assay to identify small molecule antagonists of the estrogen related receptor signaling pathway with the pleiotropic PPARgamma coactivator (PGC) from Tox21 10K library (AID 1224841; call rule not given here; further: actives are mostly falling curves and most rising ones were filed inactive; nearly all actives have a fitted effect of over 50% in size)
# Summary of the method: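 Cells stably carrying the PGC/ERR reporter, seeded at 2,000 per well, received pin-transferred compounds 6 h post-plating. Exposure lasted 18 h at 37 C. Signal: One-Glo luminescence.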
# [18] = qHTS assay to identify small molecule agonists of the hypoxia (HIF-1) signaling pathway - cell viability counter screen (AID 1224844; calls by dose curve; further: nearly all actives have a fitted effect of over 50% in size)
# Summary of the method: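 Viability counter screen: HRE-bla ME-180 cells plated 5 hrs before compound addition, treated 17 hrs at 37C and 5% CO2, then CellTiter-Glo added after the FRET reporter read; luminescence after 30 min.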
# [19] = qHTS RealTime-Glo MT Cell Viability Assay in HepG2 cells - 24 hour (AID 1224867); further: nearly all actives have a fitted effect of over 50% in size
# Summary of the method: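 HepG2 cells (600/well) were dispensed with RealTime-Glo reagents, incubated 5 h at 37 °C, then treated with compounds in DMSO for up to 40 h. Nonlytic NanoLuc luminescence reflecting viable cells was read at each stated time point.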
# [20] = qHTS assay to identify small molecule agonists of the estrogen related receptor signaling pathway with the pleiotropic PPARgamma coactivator (PGC) (AID 1224823)
# Summary of the method: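 Luminescence readout (One-Glo, 30 min RT) from PGC/ERR cell line treated 18 h at 37 C with pin-tool-delivered DMSO compound solutions; cells plated 6 h before dosing. Quantitative HTS format.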
Compound,Potency [1],Potency [2],outcome [3],outcome [4],Potency [5],Potency [6],outcome [7],Potency [8],outcome [9],outcome [10],outcome [11],Potency [12],Potency [13],"activity change, positive = activation [14]",Potency [15],Potency [16],Potency [17],Potency [18],outcome [19],outcome [20]
CCCC=O,inactive,inactive,inactive,inactive,inactive,inactive,inactive,inactive,inactive,inactive,inactive,inactive,inactive,0.262%,inactive,inactive,,,,
Cc1ccccc1Br,inactive,inactive,inactive,inactive,inactive,inactive,inactive,inactive,inactive,inactive,inactive,inactive,inactive,-0.692%,,inactive,inactive,inactive,inactive,
O=[N+]([O-])c1ccc(Oc2ccc([N+](=O)[O-])cc2)cc1,inactive,inactive,inactive,inactive,inactive,inactive,inactive,inactive,,,inactive,,inactive,-4.74%,,inactive,inactive,inactive,inactive,
c1cc(CN2CCCCC2)cc(OCCCNc2nc3ccccc3s2)c1,29.8 µM (active),inactive,,,inactive,inactive,inactive,inactive,inactive,inactive,inactive,,23.7 µM (active),-31.8% [at 42.5 µM],9.52 µM (active),inactive,inactive,inactive,,inactive
Oc1ccc2c(c1)OC[C@@H](N1CCC(O)(c3ccc(F)cc3)CC1)[C@H]2O,inactive,1.55 µM (active),inactive,inactive,inactive,3.76 µM (active),inactive,4.73 µM (active),,inactive,inactive,inactive,inactive,111% [at 42.5 µM] (active),,inactive,inactive,,inactive,
OC[C@H]1O[C@@H]2O[C@H]3[C@H](O)[C@@H](O)[C@@H](O[C@H]4[C@H](O)[C@@H](O)[C@@H](O[C@H]5[C@H](O)[C@@H](O)[C@@H](O[C@H]6[C@H](O)[C@@H](O)[C@@H](O[C@H]7[C@H](O)[C@@H](O)[C@@H](O[C@H]8[C@H](O)[C@@H](O)[C@@H](O[C@H]9[C@H](O)[C@@H](O)[C@@H](O[C@H]1[C@H](O)[C@H]2O)O[C@@H]9CO)O[C@@H]8CO)O[C@@H]7CO)O[C@@H]6CO)O[C@@H]5CO)O[C@@H]4CO)O[C@@H]3CO,inactive,inactive,inactive,inactive,inactive,inactive,inactive,inactive,inactive,inactive,inactive,inactive,inactive,0.681% [at 42.5 µM],,inactive,inactive,inactive,inactive,
COC(=O)[C@H]1[C@H]2C[C@@H]3c4[nH]c5cc(OC)ccc5c4CCN3C[C@H]2C[C@@H](OC(=O)COc2ccc(OC)cc2)[C@@H]1OC,inactive,inactive,inactive,inactive,inactive,inactive,inactive,inactive,inactive,inactive,inactive,inactive,inactive,-9.01% [at 42.5 µM],inactive,inactive,inactive,inactive,inactive,
CN(C)CCn1nnnc1SCC1=C(C(=O)O)N2C(=O)[C@@H](NC(=O)Cc3csc(N)n3)[C@H]2SC1,inactive,inactive,inactive,inactive,inactive,inactive,inactive,,inactive,inactive,,inactive,,,inactive,inactive,,inactive,inactive,
NC(=O)Nc1nc2ccccc2[nH]1,inactive,inactive,inactive,inactive,inactive,inactive,inactive,,,inactive,inactive,,,,inactive,inactive,,inactive,,
CC(C)[N+](C)(C)CC(O)COc1cccc2ccccc12 (centres undefined),inactive,inactive,inactive,inactive,inactive,inactive,inactive,,inactive,,inactive,inactive,,,inactive,inactive,,inactive,inactive,
NC(=O)c1ncn([C@@H]2O[C@H](CO)[C@@H](O)[C@H]2O)c1O,inactive,inactive,inactive,inactive,inactive,inactive,inactive,,inactive,inactive,,inactive,,,inactive,inactive,,inactive,inactive,
Cc1nccn1CC1CCc2c(c3ccccc3n2C)C1=O (centres undefined),inactive,inactive,inactive,inactive,inactive,inactive,inactive,,inactive,inactive,,inactive,,,inactive,inactive,,inactive,inactive,
CC(O)CN(CCCN(C)C)CCCN(C)C (centres undefined),inactive,inactive,inactive,inactive,inactive,inactive,inactive,,,inactive,inactive,,,,,inactive,,inactive,inactive,
CCCC(=O)O[C@]1(C(=O)CCl)[C@@H](C)C[C@H]2[C@@H]3CCC4=CC(=O)C=C[C@]4(C)[C@@]3(F)C(=O)C[C@@]21C,inactive,inactive,inactive,inactive,inactive,inactive,inactive,,inactive,inactive,,inactive,,,,inactive,,inactive,,
C=C(C)[C@H]1CC=C(C)CC1,inactive,inactive,inactive,inactive,inactive,inactive,inactive,,,inactive,inactive,inactive,,,inactive,inactive,,inactive,,
C=C[Si](OC)(OC)OC,inactive,inactive,inactive,inactive,inactive,inactive,inactive,,,inactive,inactive,inactive,,,,inactive,,inactive,inactive,
COC(=O)CCCC(=O)O,inactive,inactive,inactive,inactive,inactive,inactive,inactive,,inactive,inactive,,,,,inactive,inactive,,inactive,inactive,
